# From publication PMC7862700, “An all-to-all approach to the identification of sequence-specific readers for epigenetic DNA modifications on cytosine”
# How the values were obtained:
# Assay in all cases: DAPPL (digital affinity profiling via proximity ligation, sequencing); 10 mM Tris-HCl pH 7.5, 50 mM NaCl, 1 mM DTT, 4% glycerol, room temperature, 30 min; GST-TFs on glutathione beads, 16-mer random dsDNA library, 0.1% formaldehyde crosslink after washing; high values mean tight binding
# FLI1 = target: T1, FLI1 (Homo sapiens, UniProt Q01543 1-452); conditions: protein: recombinant; tags: N-terminal GST; dsDNA, one strand shown
# T1 sequence: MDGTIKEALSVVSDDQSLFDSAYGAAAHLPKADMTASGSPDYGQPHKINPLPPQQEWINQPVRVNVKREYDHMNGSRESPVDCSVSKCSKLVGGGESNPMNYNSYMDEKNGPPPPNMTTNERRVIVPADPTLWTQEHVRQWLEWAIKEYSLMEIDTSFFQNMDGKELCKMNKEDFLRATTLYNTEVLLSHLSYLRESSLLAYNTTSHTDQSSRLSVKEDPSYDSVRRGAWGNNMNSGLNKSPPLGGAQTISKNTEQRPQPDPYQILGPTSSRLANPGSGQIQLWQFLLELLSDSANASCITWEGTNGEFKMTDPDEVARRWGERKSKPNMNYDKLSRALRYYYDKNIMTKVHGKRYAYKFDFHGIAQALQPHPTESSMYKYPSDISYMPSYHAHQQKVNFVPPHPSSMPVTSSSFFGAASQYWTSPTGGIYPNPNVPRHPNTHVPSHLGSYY
# Procedure, shortened: (§1)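 After expression in yeast as GST fusions, human transcription factors were bound to glutathione beads, DNA-barcoded and mixed with a tag-only sample. The pools were incubated with 200 nmole of a 16-mer random double-stranded DNA library in Tris/NaCl/DTT/glycerol buffer (30 min, room temperature), washed and crosslinked with 0.1% formaldehyde. Proximity ligation with BsaI/T4 ligase ran for 1 h at 37 °C, before PCR amplification and sequencing on an Illumina NextSeq500. Binding signal is a hexamer's read frequency for a factor divided by its frequency for the tag-only sample.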
# ELK1 = target: T2, ELK1 (Homo sapiens, UniProt P19419 1-428); conditions: protein: recombinant; tags: N-terminal GST; dsDNA, one strand shown
# T2 sequence: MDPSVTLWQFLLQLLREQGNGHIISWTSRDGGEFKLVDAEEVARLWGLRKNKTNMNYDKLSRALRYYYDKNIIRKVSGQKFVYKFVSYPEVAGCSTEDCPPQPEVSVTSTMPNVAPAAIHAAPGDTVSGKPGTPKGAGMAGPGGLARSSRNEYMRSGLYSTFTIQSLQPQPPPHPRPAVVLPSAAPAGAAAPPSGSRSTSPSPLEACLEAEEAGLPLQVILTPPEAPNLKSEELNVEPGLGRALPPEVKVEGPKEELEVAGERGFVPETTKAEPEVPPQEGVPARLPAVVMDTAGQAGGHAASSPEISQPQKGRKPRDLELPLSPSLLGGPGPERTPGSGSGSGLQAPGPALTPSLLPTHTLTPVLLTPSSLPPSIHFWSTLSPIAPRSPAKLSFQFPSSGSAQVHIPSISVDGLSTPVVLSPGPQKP
# Procedure, shortened: as §1
# GABPA = target: T3, GABPA (Homo sapiens, UniProt Q06546 1-454); conditions: protein: recombinant; tags: N-terminal GST; dsDNA, one strand shown
# T3 sequence: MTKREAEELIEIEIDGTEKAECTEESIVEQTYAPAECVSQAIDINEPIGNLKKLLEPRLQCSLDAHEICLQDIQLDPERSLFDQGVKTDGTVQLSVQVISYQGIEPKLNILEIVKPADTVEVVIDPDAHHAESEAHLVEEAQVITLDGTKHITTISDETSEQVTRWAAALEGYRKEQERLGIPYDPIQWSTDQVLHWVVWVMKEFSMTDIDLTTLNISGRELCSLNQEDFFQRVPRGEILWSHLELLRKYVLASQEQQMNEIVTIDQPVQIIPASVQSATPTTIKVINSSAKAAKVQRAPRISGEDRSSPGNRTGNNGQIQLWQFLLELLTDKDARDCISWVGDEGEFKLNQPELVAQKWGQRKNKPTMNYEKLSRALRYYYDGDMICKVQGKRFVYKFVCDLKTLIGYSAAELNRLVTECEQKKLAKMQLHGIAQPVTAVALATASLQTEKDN
# Procedure, shortened: as §1
# ERG = target: T4, ERG (Homo sapiens, UniProt P11308 1-479); conditions: protein: recombinant; tags: N-terminal GST; dsDNA, one strand shown
# T4 sequence: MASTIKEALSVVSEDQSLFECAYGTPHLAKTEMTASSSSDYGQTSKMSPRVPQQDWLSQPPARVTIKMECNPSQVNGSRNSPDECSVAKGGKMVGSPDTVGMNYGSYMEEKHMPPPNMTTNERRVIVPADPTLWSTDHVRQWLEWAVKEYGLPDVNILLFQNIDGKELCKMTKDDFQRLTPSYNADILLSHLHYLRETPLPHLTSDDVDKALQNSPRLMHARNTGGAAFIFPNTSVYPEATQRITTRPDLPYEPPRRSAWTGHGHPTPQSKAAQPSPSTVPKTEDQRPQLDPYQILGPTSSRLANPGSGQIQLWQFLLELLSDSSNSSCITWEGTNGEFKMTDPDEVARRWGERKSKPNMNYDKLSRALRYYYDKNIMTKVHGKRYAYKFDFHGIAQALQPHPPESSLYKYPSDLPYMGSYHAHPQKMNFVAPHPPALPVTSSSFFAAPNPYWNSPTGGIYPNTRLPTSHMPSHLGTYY
# Procedure, shortened: as §1
# ELF1 = ELF1 (Homo sapiens, UniProt P32519 1-619); conditions: protein: recombinant; tags: N-terminal GST; dsDNA, one strand shown
# Chain of ELF1 (P32519 whole entry): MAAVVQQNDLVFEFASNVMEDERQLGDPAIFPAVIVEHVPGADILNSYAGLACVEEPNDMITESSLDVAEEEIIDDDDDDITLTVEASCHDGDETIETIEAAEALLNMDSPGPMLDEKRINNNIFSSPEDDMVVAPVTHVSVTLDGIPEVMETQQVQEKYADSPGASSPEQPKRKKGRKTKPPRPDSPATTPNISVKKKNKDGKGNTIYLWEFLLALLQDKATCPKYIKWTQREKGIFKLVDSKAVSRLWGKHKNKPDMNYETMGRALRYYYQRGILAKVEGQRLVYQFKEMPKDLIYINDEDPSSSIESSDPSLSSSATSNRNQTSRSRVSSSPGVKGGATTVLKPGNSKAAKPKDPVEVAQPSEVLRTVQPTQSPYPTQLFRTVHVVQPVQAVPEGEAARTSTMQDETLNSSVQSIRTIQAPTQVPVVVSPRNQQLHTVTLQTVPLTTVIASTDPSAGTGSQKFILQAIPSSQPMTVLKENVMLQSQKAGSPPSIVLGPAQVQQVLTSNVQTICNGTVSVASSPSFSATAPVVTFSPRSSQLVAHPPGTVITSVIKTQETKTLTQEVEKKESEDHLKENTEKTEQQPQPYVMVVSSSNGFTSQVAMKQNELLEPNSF
# Procedure, shortened: as §1
# EHF = target: T5, EHF (Homo sapiens, UniProt Q9NZC4 1-300); conditions: protein: recombinant; tags: N-terminal GST; dsDNA, one strand shown
# T5 sequence: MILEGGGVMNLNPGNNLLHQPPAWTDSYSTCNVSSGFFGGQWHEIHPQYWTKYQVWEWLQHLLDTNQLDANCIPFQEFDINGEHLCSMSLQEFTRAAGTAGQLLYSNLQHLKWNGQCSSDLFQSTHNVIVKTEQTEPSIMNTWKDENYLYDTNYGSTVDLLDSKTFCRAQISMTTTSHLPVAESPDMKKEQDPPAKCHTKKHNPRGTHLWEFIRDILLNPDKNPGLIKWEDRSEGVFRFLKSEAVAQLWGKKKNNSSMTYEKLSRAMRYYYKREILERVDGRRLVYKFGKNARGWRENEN
# Procedure, shortened: as §1
# SPI1 = SPI1 (Homo sapiens, UniProt P17947 1-270); conditions: protein: recombinant; tags: N-terminal GST; dsDNA, one strand shown
# Procedure, shortened: as §1
# SPIB = SPIB (Homo sapiens, UniProt Q01892 1-262); conditions: protein: recombinant; tags: N-terminal GST; dsDNA, one strand shown
# Chain of SPIB (Q01892 whole entry): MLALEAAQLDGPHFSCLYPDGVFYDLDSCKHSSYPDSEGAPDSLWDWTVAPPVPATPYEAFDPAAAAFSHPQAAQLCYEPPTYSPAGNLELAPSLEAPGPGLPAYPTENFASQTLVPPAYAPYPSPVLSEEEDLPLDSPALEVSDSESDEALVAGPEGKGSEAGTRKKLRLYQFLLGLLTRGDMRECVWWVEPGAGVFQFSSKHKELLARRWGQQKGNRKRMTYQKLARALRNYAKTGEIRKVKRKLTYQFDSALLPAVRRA
# Procedure, shortened: as §1
# ELK3 = target: T6, ELK3 (Homo sapiens, UniProt P41970 1-407); conditions: protein: recombinant; tags: N-terminal GST; dsDNA, one strand shown
# T6 sequence: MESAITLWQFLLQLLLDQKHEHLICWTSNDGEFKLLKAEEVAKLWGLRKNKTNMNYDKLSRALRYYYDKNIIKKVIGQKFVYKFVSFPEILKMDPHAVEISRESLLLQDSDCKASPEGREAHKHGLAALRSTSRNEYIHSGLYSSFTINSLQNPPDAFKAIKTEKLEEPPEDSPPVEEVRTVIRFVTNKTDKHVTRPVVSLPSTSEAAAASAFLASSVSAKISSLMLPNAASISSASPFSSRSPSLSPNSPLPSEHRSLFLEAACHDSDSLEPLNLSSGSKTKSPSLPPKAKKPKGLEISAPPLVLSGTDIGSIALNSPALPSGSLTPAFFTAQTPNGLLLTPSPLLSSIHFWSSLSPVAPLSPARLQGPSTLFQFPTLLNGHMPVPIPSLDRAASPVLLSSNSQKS
# Procedure, shortened: as §1
# FEV = target: T7, FEV (Homo sapiens, UniProt Q99581 1-238); conditions: protein: recombinant; tags: N-terminal GST; dsDNA, one strand shown
# T7 sequence: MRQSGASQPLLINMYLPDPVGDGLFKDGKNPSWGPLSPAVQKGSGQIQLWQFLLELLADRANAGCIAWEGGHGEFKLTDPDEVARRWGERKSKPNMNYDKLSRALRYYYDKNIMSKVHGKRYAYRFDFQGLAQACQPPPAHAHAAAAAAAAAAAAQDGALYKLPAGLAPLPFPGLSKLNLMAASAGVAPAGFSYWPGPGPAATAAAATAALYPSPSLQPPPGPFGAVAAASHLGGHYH
# Procedure, shortened: as §1
# ETV5 = ETV5 (Homo sapiens, UniProt P41161 1-510); conditions: protein: recombinant; tags: N-terminal GST; dsDNA, one strand shown
# Chain of ETV5 (P41161 whole entry): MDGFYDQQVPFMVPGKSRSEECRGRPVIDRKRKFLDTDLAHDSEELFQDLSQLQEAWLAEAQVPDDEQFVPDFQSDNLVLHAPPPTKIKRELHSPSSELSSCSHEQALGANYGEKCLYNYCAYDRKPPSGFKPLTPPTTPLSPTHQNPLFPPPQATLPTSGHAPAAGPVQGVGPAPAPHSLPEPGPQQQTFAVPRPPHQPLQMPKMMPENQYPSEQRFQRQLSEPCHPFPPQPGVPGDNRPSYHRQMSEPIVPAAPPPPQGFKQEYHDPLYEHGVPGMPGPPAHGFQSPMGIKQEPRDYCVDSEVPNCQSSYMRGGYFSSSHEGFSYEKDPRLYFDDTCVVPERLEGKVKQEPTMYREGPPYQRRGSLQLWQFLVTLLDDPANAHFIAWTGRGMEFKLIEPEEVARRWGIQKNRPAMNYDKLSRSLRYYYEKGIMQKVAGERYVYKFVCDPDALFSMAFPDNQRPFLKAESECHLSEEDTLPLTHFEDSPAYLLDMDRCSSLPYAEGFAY
# Procedure, shortened: as §1
# HSF1 = HSF1 (Homo sapiens, UniProt Q00613 1-529); conditions: protein: recombinant; tags: N-terminal GST; chain copies: 3; dsDNA, one strand shown
# Chain of HSF1 (Q00613 whole entry): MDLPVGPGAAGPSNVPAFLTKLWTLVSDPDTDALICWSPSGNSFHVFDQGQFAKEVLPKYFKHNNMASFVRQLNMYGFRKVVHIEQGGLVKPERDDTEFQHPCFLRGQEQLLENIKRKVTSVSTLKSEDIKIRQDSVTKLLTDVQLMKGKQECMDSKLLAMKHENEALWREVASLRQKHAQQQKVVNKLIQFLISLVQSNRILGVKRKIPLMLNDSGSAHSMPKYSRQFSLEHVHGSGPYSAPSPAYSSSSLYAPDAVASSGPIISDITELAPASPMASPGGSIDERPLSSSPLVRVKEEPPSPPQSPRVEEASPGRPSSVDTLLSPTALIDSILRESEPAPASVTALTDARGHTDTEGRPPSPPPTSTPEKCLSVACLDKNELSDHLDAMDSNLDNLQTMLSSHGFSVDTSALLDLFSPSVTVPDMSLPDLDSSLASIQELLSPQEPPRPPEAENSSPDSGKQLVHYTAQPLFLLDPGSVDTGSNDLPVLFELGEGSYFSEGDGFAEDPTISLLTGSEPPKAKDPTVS
# Procedure, shortened: as §1
# SPIC = target: T8, SPIC (Homo sapiens, UniProt Q8N5J4 1-248); conditions: protein: recombinant; tags: N-terminal GST; dsDNA, one strand shown
# T8 sequence: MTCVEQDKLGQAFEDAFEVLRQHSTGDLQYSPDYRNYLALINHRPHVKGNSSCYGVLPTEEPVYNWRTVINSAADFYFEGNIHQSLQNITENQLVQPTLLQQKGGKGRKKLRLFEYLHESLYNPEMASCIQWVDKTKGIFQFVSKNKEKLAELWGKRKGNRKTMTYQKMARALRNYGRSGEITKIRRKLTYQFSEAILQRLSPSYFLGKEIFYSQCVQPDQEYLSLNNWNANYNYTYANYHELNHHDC
# Procedure, shortened: as §1
# ELF4 = ELF4 (Homo sapiens, UniProt Q99607 1-663); conditions: protein: recombinant; tags: N-terminal GST; dsDNA, one strand shown
# Chain of ELF4 (Q99607 whole entry): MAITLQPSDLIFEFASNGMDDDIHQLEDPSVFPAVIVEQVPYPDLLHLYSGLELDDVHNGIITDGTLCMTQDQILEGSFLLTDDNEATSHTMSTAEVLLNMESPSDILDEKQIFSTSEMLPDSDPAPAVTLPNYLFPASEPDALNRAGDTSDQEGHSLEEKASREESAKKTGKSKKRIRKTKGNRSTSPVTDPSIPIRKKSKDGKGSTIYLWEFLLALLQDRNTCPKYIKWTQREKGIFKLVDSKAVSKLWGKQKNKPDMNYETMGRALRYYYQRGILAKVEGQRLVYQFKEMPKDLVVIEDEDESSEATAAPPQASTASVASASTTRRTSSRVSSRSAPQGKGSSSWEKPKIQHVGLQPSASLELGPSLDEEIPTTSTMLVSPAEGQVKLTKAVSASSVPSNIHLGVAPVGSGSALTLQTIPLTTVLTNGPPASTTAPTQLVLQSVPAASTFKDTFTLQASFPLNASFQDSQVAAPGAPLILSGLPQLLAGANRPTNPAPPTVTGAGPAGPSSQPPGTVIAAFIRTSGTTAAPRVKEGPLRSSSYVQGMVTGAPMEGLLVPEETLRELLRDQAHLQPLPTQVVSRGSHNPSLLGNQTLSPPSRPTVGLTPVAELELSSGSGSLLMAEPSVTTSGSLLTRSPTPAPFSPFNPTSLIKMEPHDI
# Procedure, shortened: as §1
# ELK4 = target: T9, ELK4 (Homo sapiens, UniProt P28324-2 1-405); conditions: protein: recombinant; tags: N-terminal GST; dsDNA, one strand shown
# T9 sequence: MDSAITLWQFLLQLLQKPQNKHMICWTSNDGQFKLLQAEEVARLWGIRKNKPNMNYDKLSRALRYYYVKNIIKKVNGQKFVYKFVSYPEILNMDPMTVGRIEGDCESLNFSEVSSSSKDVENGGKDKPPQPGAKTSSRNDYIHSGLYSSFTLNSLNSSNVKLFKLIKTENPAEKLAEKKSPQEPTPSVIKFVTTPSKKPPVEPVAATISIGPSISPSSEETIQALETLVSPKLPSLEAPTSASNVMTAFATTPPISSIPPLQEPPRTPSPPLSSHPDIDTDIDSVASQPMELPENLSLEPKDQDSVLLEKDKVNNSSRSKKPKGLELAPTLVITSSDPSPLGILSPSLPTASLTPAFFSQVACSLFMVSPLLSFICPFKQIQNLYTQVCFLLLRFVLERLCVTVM
# Procedure, shortened: as §1
# ETV2 = target: T10, ETV2 (Homo sapiens, UniProt O00321 1-342); conditions: protein: recombinant; tags: N-terminal GST; dsDNA, one strand shown
# T10 sequence: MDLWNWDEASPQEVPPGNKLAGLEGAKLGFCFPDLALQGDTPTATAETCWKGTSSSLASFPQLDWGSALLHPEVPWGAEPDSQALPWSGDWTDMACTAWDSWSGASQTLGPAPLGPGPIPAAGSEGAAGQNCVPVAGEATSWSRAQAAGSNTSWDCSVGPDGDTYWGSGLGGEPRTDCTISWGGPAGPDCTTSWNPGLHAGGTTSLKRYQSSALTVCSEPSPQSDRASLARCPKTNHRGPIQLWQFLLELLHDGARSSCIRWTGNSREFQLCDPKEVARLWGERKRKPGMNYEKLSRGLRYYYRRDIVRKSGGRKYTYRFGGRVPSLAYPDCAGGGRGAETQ
# Procedure, shortened: as §1
# ELF3 = target: T11, ELF3 (Homo sapiens, UniProt P78545 1-371); conditions: protein: recombinant; tags: N-terminal GST; dsDNA, one strand shown
# T11 sequence: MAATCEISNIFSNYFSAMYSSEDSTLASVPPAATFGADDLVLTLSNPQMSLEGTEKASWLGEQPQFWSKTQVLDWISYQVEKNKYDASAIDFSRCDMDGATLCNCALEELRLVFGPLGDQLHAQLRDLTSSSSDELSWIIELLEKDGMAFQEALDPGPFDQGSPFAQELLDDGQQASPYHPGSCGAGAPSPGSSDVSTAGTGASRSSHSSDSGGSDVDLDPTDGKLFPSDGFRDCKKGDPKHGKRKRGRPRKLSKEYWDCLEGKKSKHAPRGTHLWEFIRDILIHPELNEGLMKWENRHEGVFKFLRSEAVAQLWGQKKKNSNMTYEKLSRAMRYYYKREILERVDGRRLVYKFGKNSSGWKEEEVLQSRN
# Procedure, shortened: as §1
# CRX = CRX (Homo sapiens, UniProt O43186 1-299); conditions: protein: recombinant; tags: N-terminal GST; dsDNA, one strand shown
# Chain of CRX (O43186 whole entry): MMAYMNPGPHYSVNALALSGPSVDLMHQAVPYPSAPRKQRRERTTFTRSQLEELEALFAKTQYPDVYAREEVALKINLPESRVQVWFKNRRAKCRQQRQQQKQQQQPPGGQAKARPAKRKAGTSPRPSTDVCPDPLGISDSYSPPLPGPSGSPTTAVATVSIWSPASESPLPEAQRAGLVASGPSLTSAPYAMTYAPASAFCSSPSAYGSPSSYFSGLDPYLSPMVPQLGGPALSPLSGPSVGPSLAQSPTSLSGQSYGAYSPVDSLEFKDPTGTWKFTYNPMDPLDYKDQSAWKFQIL
# Procedure, shortened: as §1
# ETV1 = ETV1 (Homo sapiens, UniProt P50549 1-477); conditions: protein: recombinant; tags: N-terminal GST; dsDNA, one strand shown
# Chain of ETV1 (P50549 whole entry): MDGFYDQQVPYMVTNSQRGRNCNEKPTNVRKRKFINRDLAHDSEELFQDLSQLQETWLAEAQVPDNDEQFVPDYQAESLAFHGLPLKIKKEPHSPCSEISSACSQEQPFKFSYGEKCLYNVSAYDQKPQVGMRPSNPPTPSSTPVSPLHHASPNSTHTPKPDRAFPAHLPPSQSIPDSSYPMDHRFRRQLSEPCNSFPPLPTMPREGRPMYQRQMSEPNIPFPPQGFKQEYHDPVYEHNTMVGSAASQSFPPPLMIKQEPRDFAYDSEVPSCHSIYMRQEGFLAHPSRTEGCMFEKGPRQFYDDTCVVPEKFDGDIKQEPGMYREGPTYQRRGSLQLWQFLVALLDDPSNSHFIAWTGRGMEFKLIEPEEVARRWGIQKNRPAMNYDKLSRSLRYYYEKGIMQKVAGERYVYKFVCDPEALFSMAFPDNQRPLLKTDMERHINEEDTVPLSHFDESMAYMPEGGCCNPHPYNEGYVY
# Procedure, shortened: as §1
sequence,measurement,setting,value
ACTCTA,binding signal,FLI1,"1.42 fold enrichment (6-mer frequency, TF over GST control)"
same,binding signal,ELK1,"1.46 fold enrichment (6-mer frequency, TF over GST control)"
same,binding signal,GABPA,"1.52 fold enrichment (6-mer frequency, TF over GST control)"
same,binding signal,ERG,"1.39 fold enrichment (6-mer frequency, TF over GST control)"
same,binding signal,ELF1,"1.52 fold enrichment (6-mer frequency, TF over GST control)"
same,binding signal,EHF,"1.56 fold enrichment (6-mer frequency, TF over GST control)"
same,binding signal,SPI1,"1.5 fold enrichment (6-mer frequency, TF over GST control)"
same,binding signal,SPIB,"1.45 fold enrichment (6-mer frequency, TF over GST control)"
same,binding signal,ELK3,"1.38 fold enrichment (6-mer frequency, TF over GST control)"
same,binding signal,FEV,"1.45 fold enrichment (6-mer frequency, TF over GST control)"
same,binding signal,ETV5,"1.48 fold enrichment (6-mer frequency, TF over GST control)"
same,binding signal,HSF1,"1.63 fold enrichment (6-mer frequency, TF over GST control)"
same,binding signal,SPIC,"1.63 fold enrichment (6-mer frequency, TF over GST control)"
same,binding signal,ELF4,"1.41 fold enrichment (6-mer frequency, TF over GST control)"
same,binding signal,ELK4,"1.43 fold enrichment (6-mer frequency, TF over GST control)"
same,binding signal,ETV2,"1.41 fold enrichment (6-mer frequency, TF over GST control)"
same,binding signal,ELF3,"1.36 fold enrichment (6-mer frequency, TF over GST control)"
same,binding signal,CRX,"1.52 fold enrichment (6-mer frequency, TF over GST control)"
same,binding signal,ETV1,"1.42 fold enrichment (6-mer frequency, TF over GST control)"
